The record followed here is PubChem BioAssay AID624114 (Johns Hopkins Ion Channel Center, 2012).

Molecules are shown by their SMILES. Hit rate of the full screen: of about 4,000 compounds, about 15 (0.4%) were called active.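 How the source made its calls: active means calcium fluorescence ratio, averaged over duplicates, at least 3 SD of the buffer-well ratio, meaning a nonspecific response in receptor-free cells; inactive means the rest.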 These entries were drawn from the full list.

The nature of the assay: calcium response in parental HEK293 cells, primary screen, counter-screen for MrgX1 allosteric activator project, cell-based, Fluo-4 calcium flux, duplicate (AID 624114).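 Further: untransfected parental HEK293 lacking MrgX1 used as counterscreen for MrgX1 allosteric activators.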 The settings on record: Fluo-4 fluorescence ratio, at 10 µM.
Consider `Cc1ccnc(NC(=O)C(C)N2C(=O)c3ccccc3C2=O)c1` (configuration not stated), for which the outcome was inactive. The value for `CCC(C)c1ccccc1N1CC(C(=O)N2CCN(S(=O)(=O)c3ccc(F)cc3)CC2)CC1=O` (configuration not stated) was “inactive”; that for `Cc1ccc(Nc2nc(-c3ccc(O)cc3O)cs2)nc1` was “inactive”. Turning to `CCC(C)Sc1nc(C)nc2c1c(=O)n(C)c(=O)n2C` (configuration not stated), the outcome was inactive. As for `Cc1ccnc(-n2sc3ccccc3c2=O)n1`, the result was inactive.

Regarding `CCOC(=O)C1=C(O)CSC1=Nc1cccc(Cl)c1`, the result was inactive.

Turning to `COCc1nnc(NC(=O)c2ccc3c(c2)OCO3)s1`, the outcome was inactive. For the molecule `CC1(C(=O)O)CCC(C(=O)Nc2ccc(Cl)c(Cl)c2)C1(C)C` (configuration not stated), the result was inactive. The value for `CC(C)CNc1ncnc2c1cnn2Cc1ccc(Cl)cc1` was “inactive”; that for `CCc1ccc(N(CC(=O)Nc2sc3c(c2C(=O)OC)CCCC3)S(C)(=O)=O)cc1` was “inactive”. Regarding `OCCn1c(-c2ccccc2)csc1=Nc1ccccc1`, the outcome was inactive. As to `CCOc1ccc(NC(=O)CCNC(=O)c2ccc(Br)cc2)cc1`, the outcome was inactive. On to `Cc1ccc(C(C(=O)NC2CCCCC2)N(C(=O)c2csnn2)C2CC2)o1` (configuration not stated), for which the result was inactive. Consider `COc1ccc(-c2cc(C(F)(F)F)nc(S(C)(=O)=O)n2)cc1OC`, for which the outcome was inactive. Then `O=C(C1CCN(S(=O)(=O)c2cnc[nH]2)CC1)N1CCN(Cc2ccc3c(c2)OCO3)CC1`, with “inactive”. For `O=C(Nc1cccc(Cl)c1)c1cncn1-c1ccc(F)cc1`, the result was inactive.

`Cc1nonc1C1CCCN1Cc1nc(-c2ccc(F)cc2F)oc1C` (configuration not stated): the result was inactive. On to `Cc1ccc2c(C)c(C(=O)N(C)CCC3CCCCO3)oc2c1C` (configuration not stated), for which the result was inactive. Regarding `O=C(CN1CCN(c2ccc(Cl)cc2)CC1)N1CCCC1`, the result was inactive.

Consider `COc1cc2c(cc1O)C(SC)=NC(C)(C)C2`, for which the outcome was inactive. On to `FC(F)Oc1ccc(NC(=S)NCc2ccco2)cc1Cl`, for which the outcome was inactive. Turning to `COc1ccc(Nc2nnc(C)c3ccccc23)cc1`, the result was inactive.

As for `Cc1c(C)c2c(OCC(=O)N[C@@H](C(=O)O)c3ccccc3)cc3c(c2oc1=O)CCC(C)(C)O3`, the outcome was inactive.

In the case of `CCSc1nsc(NC(=O)Nc2cccc(C(C)=O)c2)n1`, the outcome was inactive.

For the molecule `Cc1c(C(=O)N2CCN(c3ccc(F)cc3)CC2)oc2c1C(=O)CCC2`, the outcome was inactive.

As for `O=C(c1cccc(S(=O)(=O)Nc2ccccc2Cl)c1)N1CCN(C(=O)c2ccco2)CC1`, the result was inactive.

Consider `O=C(Cn1c(-c2cncs2)nc2ccccc21)NC1CCCC1`, for which the outcome was inactive. As to `CC1(C)CC2CC(C)(CN2c2ncnc3ccc(Br)cc23)C1` (configuration not stated), the result was inactive. Consider `CCOC(=O)c1c(NC(=O)CSc2cn(CC)c3ccccc23)sc2c1CCC2`, for which the result was inactive. In the case of `O=C(O)CSC(NC(=O)c1cccnc1)(C(F)(F)F)C(F)(F)F`, the result was inactive. Then `CCOC(=O)N1CCN(C(=O)COCc2cc(-c3ccc4c(c3)OCO4)on2)CC1`, with “inactive”. On to `COc1ccc(C(=O)Nc2c(N)nc(SCC(=O)N3CCC(C)CC3)[nH]c2=O)cc1OC`, for which the result was inactive. As for `CCOc1cc(-c2conc2N)cc(OCC)c1OCC`, the result was inactive. Consider `O=C1CCCN1CCCNC(=S)Nc1ccc(F)c(Cl)c1`, for which the outcome was inactive.

With `COc1ccc(C(=O)NNC(=S)NC(=O)c2ccccc2)cc1`, the outcome was inactive.

Consider `Nc1ccc(Oc2ccc(Cl)cc2)cc1`, for which the result was inactive. The value for `CN(CC(=O)Nc1ccccc1Cl)C(=O)COc1cccc2c1OC(C)(C)C2` was “inactive”; that for `CCOc1ccc2nc(/N=C/c3nc(-c4ccccc4)oc3O)sc2c1` was “inactive”; that for `FC(F)(F)c1cc(-c2cccs2)nc(NCc2ccco2)n1` was “inactive”.

For `O=C(CSc1c2c(nc3ccc(Cl)cc13)CCCC2)NCc1ccco1`, the outcome was inactive.

Regarding `COc1ccc(Nc2nc(-c3cccnc3)nc3ccccc23)cn1`, the result was inactive. For `CN(C)CCn1c(=S)[nH]c2ccc(Cl)cc2c1=O`, the result was inactive. As for `COC(=O)c1sccc1NS(=O)(=O)c1ccc(F)cc1F`, the outcome was inactive. Consider `COc1ccc2c(c1)OC(O)(C(F)(F)C(F)F)CC2=O` (configuration not stated), for which the outcome was inactive. Consider `CC(C)NC(=S)Nc1cccc2cnccc12`, for which the result was inactive. Consider `C=CCNC(=O)c1cc(-c2ccccc2O)on1`, for which the result was inactive. As for `O=C(Nc1ccccc1N1CCCCC1)c1ccc2nccnc2c1`, the outcome was inactive.

For the molecule `Cc1ccc2c(c1)c1ncnc(N3CCc4ccccc4C3)c1n2C`, the result was inactive. For `CCc1ccc2nc3sc(C(=O)Nc4nnc(CC)s4)c(N)c3cc2c1`, the outcome was inactive. Take `COc1ccc(C(=O)NC(=S)NNC(=O)c2c(-c3ccccc3)noc2C)cc1`: the result was inactive. As to `COc1ccccc1N(CC(=O)N1CCCCC1)S(=O)(=O)c1ccccc1`, the result was inactive. The value for `CC(C)OCCCNc1ncnc2c1[nH]c1ccc(F)cc12` was “inactive”.

Take `COc1cc(CCC(=O)Nc2ccncc2Cl)cc(OC)c1OC`: the outcome was inactive.

Turning to `CCCc1[nH]nc2c1C(c1ccc(Br)s1)C(C#N)=C(N)O2` (configuration not stated), the result was inactive. Regarding `O=C(Cc1ccccn1)c1ccc(O)cc1O`, the result was inactive. For the molecule `Cc1cccn2c(=O)c(/C=C3\SC(=S)N(CC(C)C)C3=O)c(NCCCOC(C)C)nc12`, the result was inactive.

For `O=C(Nc1ccccc1N1CCOCC1)c1csc2c1CCCC2`, the result was inactive.

`Brc1ccccc1C1Nc2cccc3cccc(c23)N1`: the outcome was inactive.

With `Cc1ccc(NC2(C#N)C(=O)Nc3ccccc32)cc1` (configuration not stated), the result was inactive. As to `Cc1nccn1CCC1CCCCN1C(=O)CCc1nnc(-c2ccsc2)o1` (configuration not stated), the outcome was inactive. Turning to `OCc1ccc(OCCCOc2cccc3cccnc23)cc1`, the result was inactive.

In the case of `COc1ccc(NC(=O)c2cc(-c3ccc(C)o3)nc3ccccc23)cc1`, the result was inactive. `CN1/C(=C\C=C2\N=C(c3ccc(F)cc3)OC2=O)C(C)(C)c2ccccc21`: the result was inactive. The value for `COc1cc(C)c(C)cc1S(=O)(=O)N1CCCc2ccccc21` was “inactive”. On to `Cc1ccc(CS(=O)(=O)c2ncc(Cl)c(C(=O)Nc3nnc(C)s3)n2)cc1`, for which the result was inactive. For `O=C(Nc1nnc(-c2ccccc2)o1)c1cc(-c2cccs2)nc2ccccc12`, the result was inactive. Then `COC(=O)Cn1c(O)c(N=NC(=O)OC)c2ccccc21`, with “inactive”; and `CN(c1cccc(NC(=O)Nc2ccc(Cl)cc2)c1)S(C)(=O)=O`, with “inactive”.

For the molecule `CCc1cc(=O)oc2cc(C)cc(OCC(=O)N3CCC[C@@H]3C(=O)O)c12`, the result was inactive.

Take `CCOC(=O)c1c(C)[nH]c(=S)c(C#N)c1-c1ccccc1`: the result was inactive. On to `CCOc1ccccc1C1CC(c2ccc(Cl)cc2)Nc2nc(N)nn21` (configuration not stated), for which the outcome was inactive.

For `Cc1c(C(=O)N2CCCc3ccccc32)sc2nc(-c3ccccc3)cn12`, the outcome was inactive. Regarding `O=C(Cc1nc2ccccc2[nH]c1=O)c1ccc(Cl)cc1`, the result was inactive. In the case of `COc1cc(C2/C(=C(\O)c3ccc4c(c3)CC(C)O4)C(=O)C(=O)N2Cc2ccco2)ccc1O` (configuration not stated), the result was inactive.

For `CCc1nnc(NC(=O)CSc2nc3c(c(=O)n2-c2ccccc2OC)SCC3)s1`, the result was inactive. For `N=C(N)SCc1cccc2ccccc12`, the result was inactive. The value for `CCCCC(=O)NNC(=S)NC(=O)C(c1ccccc1)c1ccccc1` was “inactive”; that for `Cc1occc1C(=O)Nc1nnc(-c2ccncc2)s1` was “inactive”. With `Cc1ccc2nc(-c3ccc(NC(=O)c4cccnc4)cc3)oc2c1`, the outcome was inactive. With `COCCNC(=O)C1CCN(S(=O)(=O)c2ccc3c(c2)OCCO3)CC1`, the result was inactive. Regarding `CCN(CC)c1ccc(C2C3CCCCC3(O)CCN2CC(=O)Nc2ccccc2)cc1` (configuration not stated), the result was inactive. Regarding `COC(=O)c1c(NC(=O)CN(c2ccc(C)c(C)c2)S(C)(=O)=O)sc2c1CCCC2`, the outcome was inactive. Consider `CC(C)(C)Nc1c(-c2cccs2)nc2ccccn12`, for which the result was inactive. Then `Cc1onc(-c2ccccc2)c1C(=O)NNC(=S)NC(=O)c1ccc(F)cc1`, with “inactive”; and `COc1cccc(CCNC(=O)COc2cccc3c2OC(C)(C)C3)c1`, with “inactive”; and `COc1ccc(-n2c(SCC(=O)NCc3ccco3)nnc2-c2c[nH]c3ccccc23)cc1`, with “inactive”.

As to `CCS(=O)(=O)c1ccc2c(c1)N(S(=O)(=O)c1ccccc1)CC(C(=O)O)O2` (configuration not stated), the outcome was inactive. Regarding `Cc1nn(C(=O)c2ccoc2C)c(N)c1-c1ccccc1`, the outcome was inactive. With `O=C(COC(=O)C1CCN(S(=O)(=O)c2ccc3c(c2)OCCO3)CC1)Nc1ccccc1OC(F)F`, the outcome was inactive. On to `CC(=O)N(C)c1ccc(NC(=O)C(F)(F)F)cc1`, for which the result was inactive. Consider `O=C(CC(O)(C(F)(F)F)C(F)(F)F)Nc1ccc(Cl)c(Cl)c1`, for which the outcome was inactive. As to `O=C(CCN1CCc2ccccc2C(O)(c2ccccc2)C1)c1ccc2c(c1)OCCO2` (configuration not stated), the result was inactive. `COc1ccc(C2SCCN2S(=O)(=O)c2ccccc2)cc1OC` (configuration not stated): the result was inactive. Consider `CCc1cc2c(SCC(=O)Nc3ncc(Cl)c(C)c3Cl)ncnc2s1`, for which the result was inactive.

In the case of `CCOC(=O)c1c(NC(=O)CNC2CCCc3ccccc32)sc(C(N)=O)c1C` (configuration not stated), the result was inactive. As to `O=S(=O)(c1ccc2ccccc2c1)N1CCN(S(=O)(=O)N2CCOCC2)CC1`, the outcome was inactive. On to `Cc1cc(=O)oc2cc(NC(=O)C3CC(=O)N(Cc4ccccc4)C3)ccc12` (configuration not stated), for which the result was inactive.

Turning to `CCN(C(=O)CSc1nnc2ccccn12)C1CCS(=O)(=O)C1` (configuration not stated), the outcome was inactive. For `CC(=O)N(C1=C(Cl)C(=O)c2ccccc2C1=O)c1ccc(C(=O)O)cc1`, the result was inactive. `COc1ccc(C(=O)CSc2n[nH]c(N)n2)cc1`: the result was inactive. Take `O=C(Nc1ccccc1)c1nnsc1S(=O)(=O)c1ccc(Cl)cc1`: the outcome was inactive.

Take `Cc1ccc2cc(/C=N/Nc3ccc(C(=O)O)cc3)c(Cl)nc2c1`: the outcome was inactive. Turning to `c1ccc(-c2[nH]ncc2-c2nc3ccccc3[nH]2)cc1`, the result was inactive. As for `COc1ccccc1Oc1nc(-c2cccnc2)nc2ccccc12`, the result was inactive.

Consider `O=c1c2cc(Br)ccc2nc(-c2cccc(Cl)c2)n1O`, for which the result was inactive.

Take `COc1ccc([N+](=O)[O-])cc1NC(=O)COC(=O)/C=C/c1ccco1`: the outcome was inactive.

Regarding `C=CCSc1nc(Cc2ccc(Cl)cc2)nc2ccccc12`, the result was inactive. On to `NC(=O)c1c(Nc2nc3c(F)cccc3s2)sc2c1CCCC2`, for which the outcome was inactive.

`CCN(CC)CC(=O)Nc1nn(-c2ccccc2)nc1C(N)=O`: the result was inactive. Then `Cc1ccc(C(=O)COC(=O)CCN2C(=O)C3C4CC(C(Br)C4Br)C3C2=O)cc1` (configuration not stated), with “inactive”; and `Cc1ccc(-n2cnc3ncnc(-c4ccccc4)c32)cc1`, with “inactive”; and `CCOC(=O)Nc1ccc2c(c1)N(C(=O)CCN1CCN(CCO)CC1)c1ccccc1CC2`, with “inactive”.
